A selection: hits, their analogues and other compounds. The true share with any hit is near 1.6%.
Mtb hypoxia inh: Mtb hypoxia fluorescent reporter inhibition; M. tuberculosis hypoxia-regulated fluorescent reporter, fluorescence; fluorescence inhibition, % (concentration not given with the values); hit rate 0.1% among 300,000; AID 1159583; in the data active = fluorescence inhibition mostly above about 23%, no sharp cut-off; inactive = mostly below about 17%
Sa ugtP lethal: compounds lethal to S. aureus RN4220 ugtP deletion mutant; OD600 growth, 16 h; growth inhibition, % (concentration not given with the values); hit rate 0.54% among 330,000; AID 1259309; in the data active = growth inhibition above about 68%
BJeLR lethal: BJeLR cell viability loss | BJeLR (HRASV12) viability, CellTiter-Glo ATP luminescence, 48 h | inhibition, % (no concentration beside the values) | hit rate 0.17% among 300,000 | AID 1554; in the data active = inhibition above about 50%
Sa RN4220 lethal: kills Staphylococcus aureus RN4220 | S. aureus RN4220 growth, OD600, 16 h | inhibition, % (test concentration not listed) | hit rate 0.33% among 330,000; in the data active = inhibition above about 85%
CCHFV vOTU inh: CCHFV vOTU protease inhibition; Pep-AMC fluorescence; inhibition, % at 11.5 µM; hit rate 0.55% among 370,000; AID 651958; in the data active = inhibition above about 30%
RecA intein inh: Mtb RecA intein splicing inhibition. P9WHJ3. cell-free RecA intein splicing, fluorescence. inhibition, % (no concentration beside the values). hit rate 0.75% among 290,000. AID 2221; in the data active = inhibition above about 30%
Target sequence (P9WHJ3 whole entry, looked up): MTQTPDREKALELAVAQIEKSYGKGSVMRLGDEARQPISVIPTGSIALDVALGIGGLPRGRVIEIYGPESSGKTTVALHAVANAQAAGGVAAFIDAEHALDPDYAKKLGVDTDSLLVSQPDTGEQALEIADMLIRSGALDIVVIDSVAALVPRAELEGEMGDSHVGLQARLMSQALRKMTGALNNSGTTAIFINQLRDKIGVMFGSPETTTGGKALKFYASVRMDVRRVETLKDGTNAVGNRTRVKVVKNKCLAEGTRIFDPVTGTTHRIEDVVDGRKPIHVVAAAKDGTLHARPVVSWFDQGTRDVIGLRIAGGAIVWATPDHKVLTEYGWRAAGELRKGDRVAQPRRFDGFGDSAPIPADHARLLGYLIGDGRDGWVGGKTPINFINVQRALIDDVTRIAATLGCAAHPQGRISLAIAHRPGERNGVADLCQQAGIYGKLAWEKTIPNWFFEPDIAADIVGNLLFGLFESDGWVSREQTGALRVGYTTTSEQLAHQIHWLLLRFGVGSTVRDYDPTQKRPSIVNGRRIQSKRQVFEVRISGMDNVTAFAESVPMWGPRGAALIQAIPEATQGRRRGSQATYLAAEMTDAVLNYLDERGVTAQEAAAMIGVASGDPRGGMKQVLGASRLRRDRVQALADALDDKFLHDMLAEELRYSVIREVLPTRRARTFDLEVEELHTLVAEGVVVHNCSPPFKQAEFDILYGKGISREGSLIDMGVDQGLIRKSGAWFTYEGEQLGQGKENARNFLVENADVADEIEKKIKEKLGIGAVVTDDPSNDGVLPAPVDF
Large screens that a line does not name were inactive.

CN(C)CC(CCC(CN(C)C)C(O)(c1ccccc1)c1ccccc1)C(O)(c1ccccc1)c1ccccc1 (configuration not stated)	BJeLR lethal 83.2
O=c1cnnc(N/N=C/c2ccccn2)[nH]1	BJeLR lethal 63 (no result: Mtb hypoxia inh, Sa ugtP lethal, Sa RN4220 lethal)
CCn1c(=O)c(C(=O)Nc2nc3ccccc3[nH]2)c(O)c2ccccc21	Sa ugtP lethal 100.4, Sa RN4220 lethal 99.7
COc1ccc(NC(=S)NC(=O)/C=C/c2cccs2)cc1	Sa ugtP lethal 83.9
COc1cccc(C2=NN(C(=O)c3cccs3)C(O)(C(F)(F)F)C2)c1 (configuration not stated)	Sa RN4220 lethal 91.4
CC(C)C[C@@H](CN1CCCC1CN1C(=S)NC[C@@H]1Cc1ccccc1)N1C[C@H](Cc2ccc(O)cc2)N(CCc2ccccc2)C1=S (some centres not stated)	none (no result: Mtb hypoxia inh, Sa ugtP lethal, BJeLR lethal, Sa RN4220 lethal, RecA intein inh)
O=[N+]([O-])c1c(NCCCO)cc(Sc2ccc(Cl)cc2)c2nonc12	none
Cc1cc(Cl)n2c(nc3ccccc32)c1C#N	BJeLR lethal 61.2 (not shown: Mtb hypoxia inh)
Cc1ccc(/C=C2\SC(=S)N(NS(=O)(=O)c3ccc(C)cc3)C2=O)cc1	none
C=CCn1c(COc2ccccc2)nnc1SCC(=O)c1ccc(-c2ccccc2)cc1	none (no result: Mtb hypoxia inh, Sa ugtP lethal, BJeLR lethal, Sa RN4220 lethal, RecA intein inh)
Cc1nc2ccccn2c1-c1csc(Nc2cccc(O)c2)n1	BJeLR lethal 55.0
CC(C)(C)NN=C1CC(c2ccccc2)Oc2ccccc21 (configuration not stated)	Sa ugtP lethal 94 (no result: BJeLR lethal, CCHFV vOTU inh, RecA intein inh)
CCC1=C2CCC3C(=O)N(c4ccccc4)C(=O)C3C2[C@@]2(C)C(=NCC3CC3)OC(=O)N2C1=O (some centres not stated)	none (no result: BJeLR lethal, CCHFV vOTU inh, RecA intein inh)
CCOC(=O)C1C2COc3ccccc3C2N2C(=O)c3ccc(C)cc3NC(=O)[C@@]12C (some centres not stated)	none (no result: BJeLR lethal, CCHFV vOTU inh, RecA intein inh)
Cc1cc(C)nc(NS(=O)(=O)c2ccc(NC(=S)NC(=O)CC(C)C)cc2)n1	Sa ugtP lethal 84.4 (no result: Mtb hypoxia inh)
CCCCOc1ccc(C2C3CN(C(=O)OCC)CC=C3C(C#N)=C(N)C2(C#N)C#N)cc1OC (configuration not stated)	RecA intein inh 32.6
COc1cccc(-c2nc(=S)c3c(n2Cc2ccco2)CCCC3)c1	Sa ugtP lethal 85.5
CN(C)c1ccc(/C=C/C=C/c2sc3ccccc3[n+]2C)cc1	BJeLR lethal 58.7 (no result: Mtb hypoxia inh, Sa ugtP lethal, Sa RN4220 lethal)
O=C(CCc1ccc(O)cc1)c1c(O)cc(O)cc1O	none
CCOC(=O)C1C2COc3ccc(OC)cc3C2N2C(=O)CN(Cc3ccc(C)cc3)C(=O)[C@@]12C (some centres not stated)	none (no result: BJeLR lethal, CCHFV vOTU inh, RecA intein inh)
CCN(CC)c1ccc(C=CC(=O)C2C(=O)C=C(C)OC2=O)cc1 (configuration not stated)	none (no result: BJeLR lethal, CCHFV vOTU inh, RecA intein inh)
COc1cccc(C=NNC(=O)c2nnn(-c3nonc3N)c2CN(C)c2ccccc2)c1	none (no result: BJeLR lethal, CCHFV vOTU inh, RecA intein inh)
Fc1ccccc1-c1ccc(C=NNc2nc3ccccc3[nH]2)o1	none (no result: BJeLR lethal, CCHFV vOTU inh, RecA intein inh)
c1ccc(-c2onc(-c3ccco3)c2-c2ccc3[nH]ccc3c2)cc1	Sa ugtP lethal 84.7
CCC(C)C(CNC)NCC(Cc1cccc2ccccc12)NCCc1cccc(C(F)(F)F)c1 (configuration not stated)	Sa ugtP lethal 100.2, Sa RN4220 lethal 100.8 (not shown: Mtb hypoxia inh, BJeLR lethal, CCHFV vOTU inh, RecA intein inh)
CN(CC(=O)Nc1ccc(Cl)c(C(F)(F)F)c1)C(=O)CCN1C(=O)C2CCCCC2C1=O (configuration not stated)	Sa ugtP lethal 93.6
Cc1oc2c(c1C(=O)c1ccccc1)C(=O)C(=O)c1ccccc1-2	Sa ugtP lethal 94, Sa RN4220 lethal 100 (no result: Mtb hypoxia inh)
CC1=NNC(=O)C1CCC(=O)N/N=C/c1ccc(C)cc1 (configuration not stated)	none (no result: Mtb hypoxia inh, Sa ugtP lethal, Sa RN4220 lethal)
Cc1cc(C=C2C(=O)NC(=O)N(c3ccc(F)cc3)C2=O)c(C)n1-c1ccc(C(=O)O)cc1	none (no result: BJeLR lethal, CCHFV vOTU inh, RecA intein inh)
COC(=O)c1sc(C(C)(C)C)cc1CSc1ccccc1	Sa ugtP lethal 83.7
Cc1ccc(C(=O)NC(=CCl)P(=O)(c2ccccc2)c2ccccc2)cc1	none (no result: BJeLR lethal, CCHFV vOTU inh, RecA intein inh)
COc1ccc(C2C(=C(O)c3ccccc3)C(=O)C(=O)N2C)cc1 (configuration not stated)	none (no result: Mtb hypoxia inh, BJeLR lethal, CCHFV vOTU inh, RecA intein inh)
Cc1ccc(C=NNC(=O)CSc2nc3ccccc3n2Cc2ccccc2)o1	none (no result: BJeLR lethal, CCHFV vOTU inh, RecA intein inh)
O=C1NC(=S)S/C1=C\c1ccc(SCc2ccccc2)o1	Sa ugtP lethal 89.5, Sa RN4220 lethal 92.8 (no result: BJeLR lethal, RecA intein inh)
CCOC(=O)C1=C(c2ccccc2)O/C(=C(\C(=O)OC)C(F)(F)F)S1	none
CC(C)=CCC12Oc3cc(O)ccc3C1(O)Oc1cc3c(c(O)c1C2=O)C=CC(C)(C)O3 (configuration not stated)	Sa ugtP lethal 96.6 (no result: Mtb hypoxia inh, CCHFV vOTU inh)
CN1C(=O)/C(=C/c2ccccc2F)Sc2ccc(C(=O)NCC3CCCO3)cc21 (configuration not stated)	none
COc1ccccc1NC(=O)c1nc(S(=O)(=O)Cc2ccccc2)ncc1Cl	none (no result: Mtb hypoxia inh, Sa ugtP lethal, Sa RN4220 lethal)
COc1ccc(NC(=S)Nc2ccc3nc(C)c(C)nc3c2)cc1	none
COCCN=C1NC(c2ccc(Br)cc2)C(C(=O)OC)=C(C)N1Cc1ccccc1 (configuration not stated)	none (no result: BJeLR lethal, CCHFV vOTU inh, RecA intein inh)
CSc1ncc(Cl)c(C(=O)Nc2nnc(SC)s2)n1	none (no result: Mtb hypoxia inh)
O=C(c1ccccc1)c1coc2ccc(O)c(Cl)c12	none
CCOC(=O)CNC(=O)CSc1nnc(C)c(=O)[nH]1	none
CCOC(=O)c1ccccc1Nc1cn(C(C)=O)c2ccccc12	none (no result: Mtb hypoxia inh)
CC(=O)c1ccc(NC(=O)N2CCc3ccccc3C2)cc1	BJeLR lethal 105.1
CC1=NN(c2ccccc2)C(=O)/C1=C\c1ccc(Oc2ccc([N+](=O)[O-])cc2[N+](=O)[O-])cc1	CCHFV vOTU inh 91.0, RecA intein inh 84.3 (no result: Mtb hypoxia inh, Sa ugtP lethal, Sa RN4220 lethal)
CCC(C)(C)c1ccc(OCCCC[n+]2cccc(C)c2C)c(C(C)(C)CC)c1	Sa ugtP lethal 100, BJeLR lethal 57, Sa RN4220 lethal 101 (not shown: Mtb hypoxia inh)
Cc1[nH][nH]c(=O)c1C(c1ccc(O)c([N+](=O)[O-])c1)c1c(C)[nH][nH]c1=O	none (not shown: Mtb hypoxia inh)
Cc1cc(O)c(C=NNc2cccc(Cl)c2)c(=O)o1	none (no result: Mtb hypoxia inh, BJeLR lethal, CCHFV vOTU inh, RecA intein inh)
CCC(C)Cc1cn(C(CCCCN)C(=O)NCCCCCCCCCCC(=O)N2CCNCC2)nn1 (configuration not stated)	none (no result: BJeLR lethal, CCHFV vOTU inh, RecA intein inh)
C=C(C)CNC(=S)N=Nc1c(O)[nH]c2ccc([N+](=O)[O-])cc12	RecA intein inh 32.7
CCCN1C(=O)C(=Cc2cc(C)n(C)c2C)SC1=Nc1ccc(OCC)cc1	none (no result: BJeLR lethal, CCHFV vOTU inh, RecA intein inh)

From PubChem BioAssay
